Experimental data: PubChem BioAssay (Tox21)
Calls of active or inactive are those of the source. Calls follow the shape of the full dose curve.

Target: Gonadotropin-releasing hormone receptor (Homo sapiens) (UniProt P30968)
Assay: Human gonadotropin-releasing hormone receptor (GnRHR) small molecule agonists, calcium flux assay in GnRHR-HEK293 cells (AID 1920063); also: nearly all actives have a fitted effect of over 35% in size
Settings: calcium flux fluorescence, agonist mode; series mostly up to 57.6 µM; activity change: at the top concentration
From the text: National Center for Advancing Translational Sciences [NCATS]
Division of Preclinical Innovation [DPI]
U.S. Environmental Protection Agency [EPA]
National Institutes of Environmental Health Sciences [NIEHS]
National Toxicology Program [NTP]
U.S. Food and Drug Administration [FDA]
Gonadotropin-releasing hormone receptor (GnRHR) is a G-protein-coupled receptor (GPCR) and acts (through phospholipase C) to increase intracellular inositol trisphosphate and then release intracellular calcium stores. Cell-based GnRHR-Hek293 calcium influx assay is using HEK293 cells that have been genetically engineered to express the human GnRHR, which activity can be measured by calcium signaling. A compound/drug can activate (agonist) GnRHR that can be monitored by levels of intracellular calcium.
GnRHR-HEK293 cells developed by Codex Corp contain human GnRHR reporter gene, which was stably integrated into HEK 293 cells. The compound activation can be detected by fluorescence intensity via calcium flux assay. This cell line has been used to screen the Tox21 10K compound library to identify GnRHR agonists.
GnRHR-Hek293 cells were dispensed at 1500cells/4uL/well in 1536-well black wall/clear bottom plates using a multidrop dispenser. After the assay plates were incubated at a 37 C/5% CO2 incubator for 18 hours, 4 uL of Calcium Dye Solution was added to each well. The plates were incubated at 37 C for 1 hour. For agonist mode, 23 nL of compounds dissolved in DMSO, positive controls or DMSO only was transferred to the assay plate by a pin tool station. The fluorescence intensity in the plates was measured using FDSS 7000EX kinetic plate reader with a filter set of Ex/Em=480/540 for 3 min at 1 sec intervals. Each test compound was measured at 15 concentrations and in triplicates.
% is scaled to controls: 0 for no effect and ±100 for the full control effect.

Gonadotropin-releasing hormone receptor (Homo sapiens), sequence (P30968 whole entry, looked up): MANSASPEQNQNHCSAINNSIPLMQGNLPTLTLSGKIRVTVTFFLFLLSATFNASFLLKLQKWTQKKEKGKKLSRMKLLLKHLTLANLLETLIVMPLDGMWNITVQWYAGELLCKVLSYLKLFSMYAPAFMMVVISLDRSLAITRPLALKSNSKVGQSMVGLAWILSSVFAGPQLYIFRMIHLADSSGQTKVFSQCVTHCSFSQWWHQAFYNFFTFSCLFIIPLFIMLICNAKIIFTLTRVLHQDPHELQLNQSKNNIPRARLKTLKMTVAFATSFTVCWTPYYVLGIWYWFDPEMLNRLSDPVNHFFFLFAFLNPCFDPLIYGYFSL

SMILES	activity change
CCCCCCCC1CCCC1=O (stereo not given)	-0.407% (inactive)
COc1c(C)c2c(c(O)c1C/C=C(\C)CCC(=O)OCCN1CCOCC1)C(=O)OC2	0.988% [at 26.4 µM, hits give high values] (inactive)
OCCN1C[C@H](O)[C@@H](O)[C@H](O)[C@H]1CO	-0.275% [at 26.4 µM, hits give high values] (inactive)
CCOC(=O)C(=O)CCCCCCl	0.0284% [at 26.4 µM, hits give high values] (inactive)
CC(CC(C#N)(c1ccccc1)C(C)C)N(C)C (stereo not given)	0.15% [at 26.4 µM, hits give high values] (inactive)
CCCCCCCCSCc1cc(C)c(O)c(CSCCCCCCCC)c1	0.801% (inactive)
CCCN(CCC)c1c([N+](=O)[O-])cc(C(F)(F)F)c(N)c1[N+](=O)[O-]	1.3% (inactive)
CN1CCN(C2=Nc3ccccc3Sc3ccc(Cl)cc32)CC1	0.381% [at 26.4 µM, hits give high values] (inactive)
CC(C)(O)CCC(C)(C)O	-0.0924% (inactive)
Clc1nnc(Cl)c2ccccc12	0.119% (inactive)
O=C(O)Cc1c(Cl)ccc(Cl)c1Cl	-0.954% (inactive)
CCCCCCCC[Si](OCC)(OCC)OCC	0.129% (inactive)
C/C=C(/C(=C/C)c1ccc(OC(C)=O)cc1)c1ccc(OC(C)=O)cc1	-0.735% [at 26.4 µM, hits give high values] (inactive)
O=C(c1ccc(O)cc1)c1ccc(O)cc1	-1.74% (inactive)
Oc1ccc(-c2ccc(O)cc2)cc1	-0.0746% (inactive)
CN(C)[C@@H]1C(=O)C(C(=O)NCN2CCCC2)=C(O)[C@@]2(O)C(=O)C3=C(O)c4c(O)cccc4[C@@](C)(O)C3C[C@@H]12 (stereo not given in full)	1.24% [at 26.4 µM, hits give high values] (inactive)
COc1cc2nc(Cl)nc(N)c2cc1OC	0.412% [at 26.4 µM, hits give high values] (inactive)
O=c1cc(-c2ccccc2)oc2ccc3ccccc3c12	-0.097% (inactive)
Cc1cc(O)c(C)c(C)c1O	-0.556% [at 26.4 µM, hits give high values] (inactive)
C[C@@]12C(=O)OC(=O)[C@]1(C)C1CCC2O1	2.63% [at 26.4 µM, hits give high values] (inactive)

SMILES	activity change
CCOc1ccc(NC(=O)OC(C)C)cc1OCC	-0.585% (inactive)
C[N+]12CCC(CC1)C(OC(=O)C(O)(c1ccccc1)c1ccccc1)C2 (stereo not given)	-2.15% [at 26.4 µM, hits give high values] (inactive)
CCCCCCCCCCCSCC(=O)O	-0.984% (inactive)
COC[C@H](c1ccc(C(F)(F)F)cc1)N1CCN(C2(C)CCN(C(=O)c3c(C)ncnc3C)CC2)C[C@H]1C	-1.03% [at 26.4 µM, hits give high values] (inactive)
CCOC(=O)COc1cc(-n2ncc(C(F)(F)F)c(C)c2=O)c(F)cc1Cl	-1.02% (inactive)
CCC(C(=O)OCCN(CC)CC)c1ccccc1 (stereo not given)	9.27% [at 26.4 µM, hits give high values] (inactive)
C=C(C)C1CC=C(C)C(O)C1 (stereo not given)	1.45% (inactive)
CCOC(=O)CCC(=O)OCC	0.737% (inactive)
CC(C)C(=O)OCc1ccccc1	-0.123% (inactive)
Cc1ccc2oc(CN(Cc3ccccc3)C(=O)Nc3c(F)cc(F)cc3F)c(-c3ccc(Cl)cc3)c2c1	7.58% (inactive)
CCCCCCCCN(C)CCCCCCCC	2.05% (inactive)
CCC(C(=O)O)c1ccc(N2Cc3ccccc3C2=O)cc1 (stereo not given)	-0.163% [at 26.4 µM, hits give high values] (inactive)
CCCCCCCCCCCC(C)=O	-0.0285% (inactive)
COc1ccc(C2C(=O)c3ccccc3C2=O)cc1	-0.377% [at 26.4 µM, hits give high values] (inactive)
CC(=O)OC1CCCCC1	2.08% (inactive)
CCCCCCOC(=O)CCCCC(=O)OCCCCCC	2.16% (inactive)
CCNC(=O)N1CCN(CCCC(c2ccc(F)cc2)c2ccc(F)cc2)CC1	2.96% [at 26.4 µM, hits give high values] (inactive)
CN(C)CCCCl	1.24% (inactive)
COC(=O)C1=C(C)NC(C)=C(C(=O)OC(C)(C)CN(C)CCC(c2ccccc2)c2ccccc2)C1c1cccc([N+](=O)[O-])c1 (stereo not given)	-0.49% [at 26.4 µM, hits give high values] (inactive)
Cc1ncc(CO)c(C=O)c1O	-1.57% [at 26.4 µM, hits give high values] (inactive)
